Hits are enriched below; roughly 18% of the tested compounds scored in any of these assays.
TDP1 cell CPT: growth inhibition of DT40 Tdp1-/-;hTDP1 cells with camptothecin (screen for TDP1 inhibitors) | chicken DT40 Tdp1-/-;hTDP1 cells + 20 nM CPT, ATP luminescence, 48 h | Potency, µM (doses to about 46.2 µM), actives largely listed as inhibitors | 12% of 420,000 active; note: nearly all actives have a fitted effect of over 55% in size
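Chicken DT40 Tdp1-/- cells complemented with human TDP1, 400 cells/well, exposed to compounds plus 20 nM camptothecin for at least 48 h at 37 C; viability read as ATP content by CellTiter-Glo luminescence.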
RORgamma inh: ROR gamma (mouse) transcription inhibition; Drosophila S2 Gal4-RORgamma UAS-luciferase reporter, 20 h; Potency, µM (series often up to 53.6 µM), actives largely listed as inhibitors; AID 2551; P51450; 5.4% of 310,000 active; note: nearly all actives have a fitted effect of over 60% in size
Target sequence (P51450 whole entry, looked up, the tested form may be a part): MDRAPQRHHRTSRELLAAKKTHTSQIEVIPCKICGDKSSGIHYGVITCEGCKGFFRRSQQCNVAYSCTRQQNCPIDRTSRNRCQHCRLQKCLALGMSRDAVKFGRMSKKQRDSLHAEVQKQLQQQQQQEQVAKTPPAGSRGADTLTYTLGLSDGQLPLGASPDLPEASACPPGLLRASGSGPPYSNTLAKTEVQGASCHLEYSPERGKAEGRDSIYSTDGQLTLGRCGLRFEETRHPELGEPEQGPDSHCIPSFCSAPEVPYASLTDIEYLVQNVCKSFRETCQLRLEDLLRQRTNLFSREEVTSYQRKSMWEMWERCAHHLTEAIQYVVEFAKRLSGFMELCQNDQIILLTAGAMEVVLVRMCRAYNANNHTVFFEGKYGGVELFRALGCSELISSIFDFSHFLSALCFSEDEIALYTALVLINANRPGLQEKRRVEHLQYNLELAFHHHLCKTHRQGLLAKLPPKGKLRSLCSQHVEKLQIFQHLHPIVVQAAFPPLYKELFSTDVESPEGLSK
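A Gal4/UAS one-hybrid system in insect cells: metallothionein-promoter Gal4–ROR gamma fusion plus Photinus luciferase reporter. Copper sulfate 700 uM final, 20 hr ambient incubation, luminescent detection after 10 min with reagent.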
TDP1 cell noCPT: qHTS for Inhibitors of human tyrosyl-DNA phosphodiesterase 1 (TDP1): qHTS in cells in absence of CPT; 15% of 420,000 active; AID 686978, 2013; Potency, µM (titrated, usually from 46.2 µM), usual class: inhibitors; DT40 Tdp1-/- hTDP1 cells, no CPT, ATP luminescence, 48 h; note: nearly all actives have a fitted effect of over 55% in size
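Growth kinetics read by CellTiter-Glo luminescence after ≥48 hr at 37 °C. Cells: DT40 Tdp1-/- stably carrying human TDP1, 400 per well, compound exposure in the absence of CPT (DMSO vehicle).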
IL-1B inflam inh: inflammasome signaling inhibition, IL-1 beta readout; activity change, % at 57.5 µM; AID 743279; THP-1 LPS/ATP IL-1B secretion, AlphaLISA, 16 h; hits give low values; 4.7% of 360,000 active; in the data active = activity change below about -50%; inconclusive = mostly about -30% to -49%
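Secreted IL-1B measured by AlphaLISA bead assay after 16 h compound exposure of THP-1 cells; compounds (final up to 57.5 uM) added 1 h before LPS (250 ng/mL) and ATP (1.25 mM) stimulation; lower signal means less secretion.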
LDHA inh: LDHA (human) enzyme inhibition; AID 1347041; activity change, % (values are at about 110 or 230 µM); 0.15% of 480,000 active; P00338; purified LDHA, NADH/diaphorase-resazurin fluorescence; hits give low values; in the data active = activity change below about -30%; inconclusive = mostly about -25% to -30%
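Human LDH5 at 2 nM final in Tris HCl pH 7.4 with 0.06 mM NADH and 0.2 mM pyruvate, reacted 5 minutes at room temperature. Remaining NADH coupled via diaphorase/resazurin; resorufin fluorescence read at 0 and 20 minutes, normalized to enzyme-free and DMSO wells.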
Gal4-VP16 FLuc: Gal4-VP16 reporter inhibition counter-screen; Potency, µM (titrated, usually from 53.6 µM), most hits filed as inhibitors; 3.5% of 310,000 active; Drosophila S2 Gal4-VP16 UAS-luciferase, luminescence, 20 h;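 note: Gal4-VP16 expression switched on by copper sulfate through the metallothionein promoter; nearly all actives have a fitted effect of over 50% in size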
Of the large screens only hits and unclear results are named; the others gave an inactive call; ! = repeats disagree. Unless noted, calls come from the whole dose curve; as a rule, active = well fitted curve in the direction sought with a large enough effect; inconclusive = small, poorly fitted or top-dose-only effect, or another doubt; inactive = no such curve, though single readings can be large; an effect the other way counts as inactive or inconclusive.

Cn1cncc1C#Cc1c(-c2ccc(S(C)(=O)=O)cc2)sc2ccccc12	TDP1 cell CPT 13µM, TDP1 cell noCPT 11.6µM (no result: RORgamma inh, Gal4-VP16 FLuc)
COc1ccc(CCNc2ncnc3[nH]ncc23)cc1OC	TDP1 cell CPT 15µM, TDP1 cell noCPT 15µM, Gal4-VP16 FLuc 13µM
NC(=O)C1CCN(C(=O)c2cc(-c3ccncc3)nc3ccccc23)CC1	none (no result: TDP1 cell CPT, RORgamma inh, TDP1 cell noCPT, IL-1B inflam inh, Gal4-VP16 FLuc)
CCc1ccc(NC(=S)N(Cc2cccnc2)Cc2ccco2)cc1	TDP1 cell CPT inconclusive, TDP1 cell noCPT 18.4µM, IL-1B inflam inh -66.6
COc1cccc(C(=O)/C(C#N)=C\c2ccccc2C(F)(F)F)c1	none (no result: TDP1 cell CPT, RORgamma inh, TDP1 cell noCPT, IL-1B inflam inh, Gal4-VP16 FLuc)
CCOC(=O)CS(=O)(=O)c1ccc(O)cc1	IL-1B inflam inh -92
COc1ccc(OC)c(NC(=O)[C@H](CSCc2ccccc2)N2Cc3ccccc3C2=O)c1	TDP1 cell CPT 20.6µM, TDP1 cell noCPT inconclusive (no result: RORgamma inh, IL-1B inflam inh, Gal4-VP16 FLuc)
Cc1ccc(Nc2nc(NCCO)nc3c2cnn3C)cc1C	none (no result: TDP1 cell CPT, RORgamma inh, TDP1 cell noCPT, IL-1B inflam inh, Gal4-VP16 FLuc)
O=C(Nc1ccccc1)OC[C@@H]1C=CS(=O)(=O)N1Cc1ccc(Br)cc1	TDP1 cell CPT inconclusive, TDP1 cell noCPT inconclusive, IL-1B inflam inh -68 (no result: RORgamma inh, Gal4-VP16 FLuc)
Cc1cc(-c2ccc(C)c(S(=O)(=O)NCc3cccs3)c2)on1	TDP1 cell CPT 11.6µM, TDP1 cell noCPT 14.6µM (no result: RORgamma inh, IL-1B inflam inh, Gal4-VP16 FLuc)
O=C(C[C@H]1C/C=C\CC[C@@H](Cc2ccc(F)cc2)C(=O)O[C@@H](c2ccccc2)CNC1=O)N[C@@H](CO)Cc1ccccc1	none (no result: RORgamma inh, Gal4-VP16 FLuc)
Cc1ccc(S(C)(=O)=O)cc1C(=O)Nc1ccccc1N1CCOCC1	none (no result: TDP1 cell CPT, RORgamma inh, TDP1 cell noCPT, IL-1B inflam inh, Gal4-VP16 FLuc)
COc1ccc(-c2cn3c(C)c(C(=O)NC(C)(C)C)sc3n2)cc1	TDP1 cell CPT inconclusive, TDP1 cell noCPT inconclusive
c1ccc(C2=Nn3c(Cn4nnc5ccccc54)nnc3SC2)cc1	none
O=C(COC(=O)CNC(=O)c1ccccc1)NCCc1ccccc1	RORgamma inh 10µM
COc1ccc2c(c1)Oc1nc(-c3cccs3)nc(SCC(=O)Nc3cccc(C(=O)O)c3)c1C2	none (no result: TDP1 cell CPT, RORgamma inh, TDP1 cell noCPT, IL-1B inflam inh, Gal4-VP16 FLuc)
CC(N)CCc1ccc(O)cc1 (stereo unspecified)	none (no result: TDP1 cell CPT, RORgamma inh, TDP1 cell noCPT, IL-1B inflam inh, Gal4-VP16 FLuc)
CCOc1ccccc1N1CCN(S(=O)(=O)c2cnn(CC)c2)CC1	none (no result: TDP1 cell CPT, RORgamma inh, TDP1 cell noCPT, IL-1B inflam inh, Gal4-VP16 FLuc)
CCN(CC(=O)Nc1ccc2c(c1)OCO2)Cc1nc2ccccc2c(=O)[nH]1	TDP1 cell CPT inconclusive, RORgamma inh 2.5µM, TDP1 cell noCPT inconclusive, Gal4-VP16 FLuc 7.1µM
Cc1ccc(/C=C2/NC(=O)N(c3ccccc3)C2=O)o1	TDP1 cell CPT 10.3µM, TDP1 cell noCPT 16.4µM, Gal4-VP16 FLuc inconclusive
Cc1cc(-c2ccc(C)c(S(=O)(=O)NCCC(C)N3CCCCCC3)c2)on1 (stereo unspecified)	none
CN(C)c1ccc(/C=C2/C[N+](C)(C)C/C(=C/c3ccc(N(C)C)cc3)C2=O)cc1	TDP1 cell CPT 2.6µM, TDP1 cell noCPT 3.7µM, IL-1B inflam inh -98 (no result: RORgamma inh, Gal4-VP16 FLuc)
CCCCC(=O)NCC1CC2c3ccccc3C1c1ccccc12 (stereo unspecified)	none (no result: TDP1 cell CPT, RORgamma inh, TDP1 cell noCPT, IL-1B inflam inh, Gal4-VP16 FLuc)
Cc1sc2c(c1C)c1nc(-c3ccco3)nn1c(=O)n2CCc1ccccc1	none (no result: TDP1 cell CPT, RORgamma inh, TDP1 cell noCPT, IL-1B inflam inh, Gal4-VP16 FLuc)
CCN(CC)CCNc1cccc2sc3ccccc3c(=O)c12	TDP1 cell CPT 23µM, TDP1 cell noCPT 18µM (no result: RORgamma inh, Gal4-VP16 FLuc)
COc1cc(-c2nnc(SCCOc3ccc(Cl)cc3)o2)cc(OC)c1OC	TDP1 cell CPT inconclusive, TDP1 cell noCPT 8.2µM (no result: RORgamma inh, IL-1B inflam inh, Gal4-VP16 FLuc)
COCCN1CCN(c2cc(-c3ccccc3)nc3cc(-c4cccc(F)c4)nn23)CC1	TDP1 cell CPT 8.2µM, RORgamma inh inconclusive, TDP1 cell noCPT 9.2µM, IL-1B inflam inh -79.4
Cn1c(=O)c2cc(S(=O)(=O)NC(C(=O)Nc3cccc(F)c3)c3ccccc3)ccc2n(C)c1=O (stereo unspecified)	TDP1 cell CPT inconclusive, TDP1 cell noCPT inconclusive
CN(c1ncnc2c1c(-c1ccccc1)cn2-c1ccc(F)cc1)C1CCCCC1	TDP1 cell CPT inconclusive, TDP1 cell noCPT 23µM (no result: RORgamma inh, IL-1B inflam inh, Gal4-VP16 FLuc)

Source: PubChem (National Center for Advancing Translational Sciences (NCATS))
